PubChem BioAssay (Tox21)
Inconclusive results are not listed. The source made the active and inactive calls. Unless noted, calls come from the whole dose curve; as a rule, active = well fitted curve in the direction sought with a large enough effect in the repeat runs; inconclusive = weak or mixed curves; inactive = no such curve, though single readings can be large; an effect the other way counts as inactive or inconclusive.

Experiments:
[1] = qHTS assay to identify small molecule agonists of the vitamin D receptor (VDR) signaling pathway - cell viability counter screen (AID 743224); note: series mostly up to about 63 µM; % is set by controls: 0 for no effect and ±100 for the full control effect; nearly all actives have a fitted effect of over 50% in size
In short: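 VDR-bla cells were preincubated 4 h at 37C/5% CO2, then exposed to compounds for 16 h. After the 2 h room-temperature bla FRET read, CellTiter-Glo was added to the same wells and luminescence read after 30 min.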

[2] = qHTS assay to identify small molecule antagonists of the vitamin D receptor (VDR) signaling pathway - cell viability counter screen (AID 743225); note: % is set by controls: 0 for no effect and ±100 for the full control effect; nearly all actives have a fitted effect of over 50% in size
In short: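 Parallel cytotoxicity test: VDR-UAS-bla HEK 293T, 3 nM (final) 1-alpha,25-dihydroxyvitamin D3 with test compound, 16 h, 37C. Endpoint is CellTiter-Glo luminescence in the same wells.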

[3] = qHTS assay to identify small molecule agonists of the NFkB signaling pathway (AID 1159509; active = well fitted curve in the direction sought with a large enough effect in the signal ratio in the repeat runs, not every such curve was filed as active; the % refers to the signal ratio; note: series mostly up to about 61 µM; % is set by controls: 0 for no effect and ±100 for the full control effect)
In short: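 After overnight attachment, reporter cells received test compounds, DMSO or positive controls and were incubated 5 hr at 37 C. FRET substrate was then added for 1.5 hr at room temperature before dual-emission fluorescence reading.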

[4] = qHTS assay to identify small molecule agonists of the NFkB signaling pathway - cell viability counter screen (AID 1159515; calls by dose curve; note: series mostly up to about 61 µM; % is set by controls: 0 for no effect and ±100 for the full control effect; nearly all actives have a fitted effect of over 55% in size)
In short: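 NFkB-bla ME-180 cells, 2,000/well, were plated overnight at 37 C, 5% CO2, then exposed to compounds in DMSO for 5 hr. After the bla FRET read, CellTiter-Glo was added to the same wells; luminescence was read after 30 min at room temperature.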

[5] = qHTS assay to identify small molecule agonists of the endoplasmic reticulum stress response signaling pathway (AID 1159516; active = well fitted activation curve with a large enough effect in the signal ratio in the repeat runs, not every such curve was filed as active; the % refers to the signal ratio; note: % is set by controls: 0 for no effect and ±100 for the full control effect)
In short: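 CellSensor ESRE-bla HeLa cells, carrying a beta-lactamase reporter driven by the ER stress response element, were plated overnight and exposed to compounds for 5 hr at 37 C. Reporter activity was read as FRET substrate fluorescence after 2 hr at room temperature.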

[6] = qHTS assay to identify small molecule agonists of the endoplasmic reticulum stress response signaling pathway - cell viability counter screen (AID 1159517; calls by dose curve; note: series mostly up to about 61 µM; % is set by controls: 0 for no effect and ±100 for the full control effect; nearly all actives have a fitted effect of over 50% in size)
In short: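 Cells, HeLa ESRE-bla; density, 1,500/well; dosing, 5 hr at 37 C, 5% CO2; readout, CellTiter-Glo luminescence after 30 min RT.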

[7] = qHTS assay to identify small molecule antagonists of the retinoid-related orphan receptor gamma (ROR-gamma) signaling pathway - cell viability counter screen (AID 1159520); note: % is set by controls: 0 for no effect and ±100 for the full control effect; nearly all actives have a fitted effect of over 50% in size
In short: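 Cytotoxicity was read from cellular ATP (CellTiter-Glo luminescence) after 16 hr at 37 C with 1 uM doxycycline induction. The inducer was added 2 hr after compound transfer to Tet-on ROR gamma CHO cells.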

[8] = qHTS assay to identify small molecule agonists of the AP-1 signaling pathway - cell viability counter screen (AID 1159525; calls by dose curve; note: nearly all actives have a fitted effect of over 55% in size)
In short: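 Luminescent ATP readout (Cell Titer Glo, 30 min RT), normalised to DMSO and tetra n-octyl ammonium bromide controls. Cells were ME-180 AP-1-bla in 0.5% dialyzed FBS Opti-MEM, with a 5 h, 37 °C compound exposure.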

[9] = qHTS assay to identify small molecule agonists of the AP-1 signaling pathway (AID 1159526; calls by dose curve; note: % is set by controls: 0 for no effect and ±100 for the full control effect)
[10] = target: Retinoic acid receptor RXR-alpha (Homo sapiens) (UniProt P19793); assay: qHTS assay to identify small molecule agonists of the RXR signaling pathway (AID 1159527; calls by dose curve; note: % is set by controls: 0 for no effect and ±100 for the full control effect; nearly all actives have a fitted effect of over 35% in size)
Sequence of Retinoic acid receptor RXR-alpha (Homo sapiens) (P19793 whole entry, looked up): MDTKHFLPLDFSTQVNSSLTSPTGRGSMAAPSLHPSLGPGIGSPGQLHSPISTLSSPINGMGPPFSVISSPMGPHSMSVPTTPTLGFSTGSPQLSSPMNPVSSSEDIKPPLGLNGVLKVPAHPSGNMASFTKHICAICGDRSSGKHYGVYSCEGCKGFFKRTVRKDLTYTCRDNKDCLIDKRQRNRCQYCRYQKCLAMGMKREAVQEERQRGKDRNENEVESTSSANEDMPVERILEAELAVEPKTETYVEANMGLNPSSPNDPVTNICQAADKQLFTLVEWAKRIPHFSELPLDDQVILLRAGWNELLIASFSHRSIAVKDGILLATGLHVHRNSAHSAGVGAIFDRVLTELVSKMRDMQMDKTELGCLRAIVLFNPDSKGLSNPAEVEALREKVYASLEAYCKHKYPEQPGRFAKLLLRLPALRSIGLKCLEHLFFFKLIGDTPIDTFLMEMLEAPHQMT
In short: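 16 hr incubation of compound-treated RXR-alpha-UAS-bla HEK 293T cells (2% charcoal-stripped FBS, 37 C) preceded a 2 hr room-temperature LiveBLAzer FRET substrate step and blue/green fluorescence measurement.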

[11] = qHTS assay to identify small molecule agonists of the RXR signaling pathway - cell viability counter screen (AID 1159529)
In short: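 In this parallel viability measure, GeneBLAzer RXR-alpha HEK 293T cells (2% charcoal-stripped FBS) were given a 5 hr preincubation, treated with compounds 16 hr at 37 C, and read by CellTiter-Glo luminescence.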

[12] = qHTS assay to identify small molecule antagonists of the retinoid acid receptor (RAR) signaling pathway - cell viability counter screen (AID 1159551); note: % is set by controls: 0 for no effect and ±100 for the full control effect; nearly all actives have a fitted effect of over 35% in size
In short: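 C3RL4 cells were seeded overnight at 37 C, then treated with compounds plus 1 uM (final) retinol for 6 h at 37 C. Viability was read as ATP by CellTiter-Glo luminescence after 30 min at room temperature.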

[13] = qHTS assay to identify small molecule antagonists of the retinoic acid receptor (RAR) signaling pathway (AID 1159552)
In short: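 C3RL4 RARE-luc cells, overnight plating; retinol 1 uM final added right after compound; 6 hr 37 C; luciferase read at 30 min RT.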

[14] = qHTS assay to identify small molecule agonists of the retinoic acid receptor (RAR) signaling pathway (AID 1159553); note: potency is the fitted concentration of half-maximal effect; for activation: % is set by controls: 0 for no effect and ±100 for the full control effect
In short: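 C3RL4 cells carrying a RARE luciferase reporter were plated overnight at 37 C, then exposed to compounds in DMSO for 6 hr at 37 C and 5% CO2. Luminescence was read 30 min after luciferase reagent addition at room temperature.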

CC1CN(c2cc3c(cc2F)c(=O)c(C(=O)O)cn3-c2ccc(F)cc2F)CCN1 (stereo unspecified)
inactive: activity change, negative = cytotoxicity [1] -0.741% [at 5.95 µM] | viability change, negative = cytotoxic [2] 9.78% [at 6.95 µM] | activation [3] 0.411% [at 6.95 µM] | activity, negative = cytotoxic [4] 3.41% [at 6.95 µM] | activation [5] -0.328% [at 6.95 µM] | activity change, negative = cytotoxicity [6] 10.1% [at 6.95 µM] | activity, negative = cytotoxicity [7] 3.27% [at 8.39 µM] | viability change, negative = cytotoxic [8] -6.8% [at 6.97 µM] | activation [9] 2.03% [at 6.97 µM] | activation [10] -0.207% [at 6.98 µM] | activity change, negative = cytotoxicity [11] -4.54% [at 6.97 µM] | activity change, negative = cytotoxicity [12] 0.772% [at 8.39 µM]

CCCOC(=O)c1ccc(N)cc1
inactive: Potency [1] | Potency [2] | outcome [3] | outcome [4] | outcome [5] | outcome [6] | Potency [7] | outcome [8] | outcome [9] | Potency [10] | Potency [11] | Potency [12] | Potency [13]
active: Potency [14] 23.7 µM

COC(OC)(C(=O)c1ccccc1)c1ccccc1
inactive: Potency [1] | Potency [2] | outcome [3] | outcome [4] | outcome [5] | outcome [6] | Potency [7] | outcome [8] | outcome [9] | Potency [10] | Potency [11] | Potency [12] | Potency [13]

O=C(O)c1snc(Cl)c1Cl
inactive: Potency [1] | Potency [2] | outcome [3] | outcome [4] | outcome [5] | outcome [6] | Potency [7] | outcome [8] | outcome [9] | Potency [10] | Potency [11] | Potency [12]

NC(=O)Nc1ccc(Cl)cc1
inactive: Potency [1] | Potency [2] | outcome [3] | outcome [4] | outcome [5] | outcome [6] | Potency [7] | outcome [8] | outcome [9] | Potency [10] | Potency [11] | Potency [12]

CCCCCCOC(=O)CCCCCCCC(=O)OCCCCCC
inactive: Potency [1] | outcome [3] | outcome [4] | outcome [5] | outcome [6] | Potency [7] | outcome [8] | outcome [9] | Potency [10] | Potency [11] | Potency [12]

CCCC(=O)O[C@]1(C(=O)COC(=O)CC)CC[C@H]2[C@@H]3CCC4=CC(=O)CC[C@]4(C)[C@H]3[C@@H](O)C[C@@]21C
inactive: Potency [1] | Potency [2] | outcome [3] | outcome [4] | outcome [5] | outcome [6] | activity, negative = cytotoxicity [7] 0.636% [at 19 µM] | viability change, negative = cytotoxic [8] -0.096% [at 15.8 µM] | activation [9] -6.02% [at 15.8 µM] | activation [10] 11.5% [at 15.8 µM] | activity change, negative = cytotoxicity [11] 2.05% [at 15.8 µM] | activity change, negative = cytotoxicity [12] -1.52% [at 19 µM]

CCOc1cc(N)c(Cl)cc1C(=O)NCC1CN(Cc2ccc(F)cc2)CCO1 (stereo unspecified)
inactive: Potency [1] | Potency [2] | outcome [3] | outcome [4] | outcome [5] | outcome [6] | Potency [7] | outcome [8] | outcome [9] | Potency [10] | Potency [11] | Potency [12] | Potency [14]

Cn1c(=O)c2c(ncn2CC(=O)O)n(C)c1=O
inactive: Potency [1] | Potency [2] | outcome [3] | outcome [4] | outcome [5] | outcome [6] | Potency [7] | outcome [8] | outcome [9] | Potency [10] | Potency [11] | Potency [12]

CC(C)(C)C(=O)C(Oc1ccc(Cl)cc1)n1ccnc1 (stereo unspecified)
inactive: Potency [1] | Potency [2] | outcome [3] | outcome [4] | outcome [5] | outcome [6] | Potency [7] | outcome [8] | outcome [9] | Potency [10] | Potency [11] | Potency [12] | Potency [13]

O=S1OCCO1
inactive: Potency [1] | Potency [2] | outcome [3] | outcome [4] | outcome [5] | outcome [6] | Potency [7] | outcome [8] | outcome [9] | Potency [10] | Potency [11] | Potency [12]

CC(C)(O)c1ccccc1CC[C@@H](SCC1(CC(=O)O)CC1)c1cccc(/C=C/c2ccc3ccc(Cl)cc3n2)c1
inactive: Potency [1] | Potency [2] | outcome [3] | outcome [4] | outcome [5] | outcome [6] | Potency [7] | outcome [8] | outcome [9] | Potency [10] | Potency [11] | Potency [12]

CC1=C(C=O)C(C)(C)CCC1
inactive: Potency [1] | Potency [2] | outcome [3] | outcome [4] | outcome [5] | outcome [6] | Potency [7] | outcome [8] | outcome [9] | Potency [10] | Potency [11] | Potency [12]

CN1CCN(c2c(F)cc3c(=O)c(C(=O)O)cn4c3c2OCN4C)CC1
inactive: Potency [1] | Potency [2] | outcome [3] | outcome [4] | outcome [5] | outcome [6] | activity, negative = cytotoxicity [7] 0.283% [at 19 µM] | viability change, negative = cytotoxic [8] 12.5% [at 15.8 µM] | activation [9] 4.3% [at 15.8 µM] | activation [10] 9.65% [at 15.8 µM] | activity change, negative = cytotoxicity [11] 2.53% [at 15.8 µM] | activity change, negative = cytotoxicity [12] -0.366% [at 19 µM]

Cc1cc(C(=C2C=CC(=Nc3ccc(S(=O)(=O)O)cc3S(=O)(=O)O)C=C2)c2ccc(Nc3ccc(S(=O)(=O)O)cc3)cc2)ccc1N
inactive: Potency [1] | Potency [2] | outcome [3] | outcome [4] | outcome [5] | outcome [6] | Potency [7] | outcome [8] | outcome [9] | Potency [10] | Potency [11] | Potency [12]

C/C=C(\C)C(=O)OCCC(C)CCC=C(C)C (stereo unspecified)
inactive: Potency [1] | Potency [2] | outcome [3] | outcome [4] | outcome [5] | outcome [6] | Potency [7] | outcome [8] | outcome [9] | Potency [10] | Potency [11] | Potency [12]

Oc1cc(O)c(Cl)cc1Cl
inactive: Potency [1] | outcome [3] | outcome [4] | outcome [5] | outcome [6] | Potency [7] | outcome [8] | outcome [9] | Potency [10] | Potency [11] | Potency [12]

CC(N)CN (stereo unspecified)
inactive: Potency [1] | Potency [2] | outcome [3] | outcome [4] | outcome [5] | outcome [6] | Potency [7] | outcome [8] | outcome [9] | Potency [10] | Potency [11] | Potency [12]

CCCC1C(CC)=CC(CC)=CN1c1ccccc1 (stereo unspecified)
inactive: outcome [3] | outcome [4] | outcome [5] | outcome [6] | Potency [7] | outcome [8] | outcome [9] | Potency [10] | Potency [11] | Potency [12]

C=CC(C)=CCC=C(C)C
inactive: Potency [1] | Potency [2] | outcome [3] | outcome [4] | outcome [5] | outcome [6] | Potency [7] | outcome [8] | outcome [9] | Potency [10] | Potency [11] | Potency [12]
